The list is not random: actives were taken first. Their share in the collection is about 6.6%.
CSC inhib = cancer stem cell viability inhibitors, primary screen, luminescence | cancer stem cell-like cells viability | inhibition, % at 7.5 µM | 300,000 tested, 1.1% active; in the data active means inhibition above about 75%; tested in HMLE shEcad cells
Mdm2 MdmX PPI = inhibitors of human Mdm2-MdmX association, primary screen, cell-based, luminescence, split luciferase, SaOS-2, uHTS | Protein Mdm4 (Homo sapiens) + E3 ubiquitin-protein ligase Mdm2 (Homo sapiens), … | SaOS-2 split-luciferase Mdm2/MdmX complementation | inhibition, % at 8 µM | 330,000 tested, 3% active | AID 485346, 2010;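 active means inhibition of at least 50% at 8 µM in the primary screen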
Target sequence (O15151 whole entry, looked up): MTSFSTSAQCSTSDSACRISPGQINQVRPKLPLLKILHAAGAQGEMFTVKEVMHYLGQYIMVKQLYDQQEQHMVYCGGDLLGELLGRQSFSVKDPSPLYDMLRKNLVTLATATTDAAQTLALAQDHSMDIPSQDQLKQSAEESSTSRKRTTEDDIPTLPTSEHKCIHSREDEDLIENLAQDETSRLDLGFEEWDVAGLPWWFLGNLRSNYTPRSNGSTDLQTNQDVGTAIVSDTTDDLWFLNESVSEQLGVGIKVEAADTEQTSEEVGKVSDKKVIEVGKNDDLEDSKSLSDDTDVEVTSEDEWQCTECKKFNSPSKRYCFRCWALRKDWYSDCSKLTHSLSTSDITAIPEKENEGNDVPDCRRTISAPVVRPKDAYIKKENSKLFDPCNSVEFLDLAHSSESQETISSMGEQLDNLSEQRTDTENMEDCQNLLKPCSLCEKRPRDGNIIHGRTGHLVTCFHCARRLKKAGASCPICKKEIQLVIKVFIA
Target sequence (Q00987 whole entry, looked up): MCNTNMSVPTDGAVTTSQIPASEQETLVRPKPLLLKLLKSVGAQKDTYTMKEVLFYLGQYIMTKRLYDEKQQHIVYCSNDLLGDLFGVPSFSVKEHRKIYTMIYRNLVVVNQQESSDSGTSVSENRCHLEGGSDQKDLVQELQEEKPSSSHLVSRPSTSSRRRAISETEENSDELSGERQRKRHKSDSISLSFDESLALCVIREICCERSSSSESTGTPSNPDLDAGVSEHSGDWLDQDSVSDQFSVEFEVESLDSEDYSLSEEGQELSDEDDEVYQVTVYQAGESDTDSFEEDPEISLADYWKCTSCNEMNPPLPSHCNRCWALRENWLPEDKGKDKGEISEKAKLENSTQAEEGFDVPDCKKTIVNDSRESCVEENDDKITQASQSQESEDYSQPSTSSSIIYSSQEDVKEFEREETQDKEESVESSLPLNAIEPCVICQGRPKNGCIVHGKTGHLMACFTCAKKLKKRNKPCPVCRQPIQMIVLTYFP
MPTP block = mitochondrial permeability transition pore inhibitors, primary screen, biochemical, isolated mouse mitochondria, absorbance; Ca2+ swelling absorbance, 30 min; inhibition, % at 10 µM; 360,000 tested, 1.4% active; AID 602449, 2012;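 active means inhibition of 50% or more, scaled per plate between neutral and stimulator controls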;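 further: 0% = DMSO wells given calcium and 100% = 1 mM EGTA wells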
NR3A LBD binder = binders of NR3A ligand-binding domain, primary screen, biophysical, differential scanning fluorimetry, uHTS. Glutamate receptor ionotropic, NMDA 3A (GRIN3A) ligand-binding domain. NR3A LBD differential scanning fluorimetry, Tm shift; 0% = protein alone, 100% = glycine-bound protein. Tm shift relative to glycine control, % at 25 µM. 340,000 tested, 2.5% active;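 active means melting temperature shift of at least 10% of the positive control shift, at one fixed dose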
Gli-Sufu antag = Gli-Sufu pathway antagonists, primary screen, luciferase luminescence, Sufu-KO-LIGHT cells, uHTS. Sufu-KO-LIGHT fibroblasts, Gli luciferase reporter luminescence. inhibition, % at 5 µM. 340,000 tested, 0.74% active. AID 588413, 2011;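 active means inhibition above about 55%, limit read from the data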;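 further: 0% = DMSO-treated cells and 100% = wells with medium but no cells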
Beta apoptosis = inhibitors of cytokine-induced beta cell apoptosis, primary screen, luminescence. AID 435005, 2010. 300,000 tested, 0.8% active. protection from apoptosis, % (no concentration beside the values). INS-1E cytokine-induced death, ATP luminescence, 48 h; percent of positive-control rescue, neutral wells zero;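 active means Every replicate reaches about 75%, or at least half do and their mean reaches it too, limit read from the data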;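 further: 0% = cytokine-treated negative control wells and 100% = positive control rescue; higher means more ATP so stronger rescue from cytokine killing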
* hit, by the source's call; / = not tested or not shown.

SMILES | CSC inhib | Mdm2 MdmX PPI | MPTP block | NR3A LBD binder | Gli-Sufu antag | Beta apoptosis
O=C(c1ccc(C(F)(F)F)cc1)C1CCCN(Cc2ccc(CO)o2)C1 (stereo not drawn) | 8 | -37 | 1 | 1 | 1 | -3
c1ccc2c(c1)[IH]c1ccccc1-2 | / | / | -2 | -1 | 86* | /
CC(=O)OC1(C)CC(C)C(=O)C(C(O)CC2CC(=O)NC(=O)C2)C1 (stereo not drawn) | / | / | 0 | -2 | 89* | /
C[N+](C)(C)CC1CCCC(C[N+](C)(C)C)C1=O (stereo not drawn) | / | / | -1 | 0 | 2 | /
CN(Cc1c[nH]c2ccccc12)C1CCCCC1 | -14 | 5 | 1 | -2 | 8 | 102*
O=[N+]([O-])c1ccc(-[n+]2c(-c3ccccc3)cc(-c3ccccc3)cc2-c2ccccc2)cc1 | 0 | 15 | 0 | 0 | 7 | /
C[C@@H]1CN([C@@H](C)CO)C(=O)CCCn2cc(nn2)CO[C@H]1CN(C)C(=O)Oc1ccc2ccccc2c1 | / | / | -1 | / | / | /
COC(=O)C1=C(c2ccc(C(C)=O)cc2)C[C@@H]2CC[C@H]1N2C(=O)NCc1ccco1 | 4 | -14 | 0 | 0 | -2 | -1
O=[N+]([O-])c1ccc2c(c1)Cc1cc(O)ccc1-2 | / | / | 1 | 14* | 0 | /
C=CCCC1(C(C)C)C(=O)NC(=S)NC1=O | / | / | 1 | 1 | -21 | /
C[C@]12CC[C@@H](O)CC1=CCC1C2CC[C@@]2(C)C1C[C@@H](F)[C@@H]2O (stereo partly drawn) | -10 | 18 | 0 | 0 | 3 | 1
CCOC(=O)[C@]12Cc3cc(OC)ccc3[C@H]1N(Cc1ccccc1)C(=O)c1cc(F)c(F)cc12 | / | / | 1 | 13* | 28 | /
Cc1ccc(C2N(c3ccccn3)C(=O)C3CCCN32)o1 (stereo not drawn) | 17 | 10 | -2 | -6 | -3 | -7
COc1ccc(CN2CCCC(C(=O)c3sccc3C)C2)cc1O (stereo not drawn) | 35 | -2 | 0 | 0 | 25 | -12
CC12CNCC(C)(CNC1)C2O (stereo not drawn) | 1 | -5 | 0 | 2 | 0 | -2
O=C(Cc1cc(=O)oc2cc(O)ccc12)NN=Cc1ccc(N(CCCl)CCCl)cc1 | / | / | 1 | 18* | -16 | /
COC(=O)C1=C(c2cccc(OCc3ccccc3)c2)C[C@@H]2CC[C@H]1N2C(=O)NCc1ccc(N(C)C)cc1 | 64 | 9 | 0 | 0 | 25 | 0
CCN(CC)Cc1c[nH]c2ccccc12 | 0 | 11 | 0 | -2 | -19 | 0
CCOCCCn1c(N)c(C(=O)Nc2sc3c(c2C(=O)OC)CCCC3)c2nc3ccccc3nc21 | / | 50 | 4 | 17* | 7 | /
COC(=O)C1=Nc2ccccc2/C1=C\c1c(O)n(-c2ccc(Br)cc2)c(=O)[nH]c1=O | 9 | / | 14 | -9 | 7 | -3
COc1ccc(N2C(=O)/C(=C/C=C/c3ccccc3[N+](=O)[O-])C(=O)NC2=S)cc1 | / | 12 | / | 100* | 1 | /
CC(C)OS(C)(=O)=O | -5 | 8 | 0 | 0 | -4 | 2
COC(=O)C1=C(c2cccc(C#N)c2)C[C@@H]2CC[C@H]1N2C(=O)NC1Cc2ccccc2C1 | 84* | -2 | -2 | 1 | 8 | 2
Nc1ccc(N2CCN(Cc3ccccc3Cl)CC2)c(Cl)c1 | 79* | -24 | -2 | 4 | -1 | 1
O=c1nc(/C=C/c2ccc(Cl)cc2Cl)cc(C(F)(F)F)[nH]1 | 108* | 18 | 1 | -4 | 45 | 6
SMILES | CSC inhib | Mdm2 MdmX PPI | MPTP block | NR3A LBD binder | Gli-Sufu antag | Beta apoptosis
CC(=O)OC1C(O)C(C)OC(OC2C(OC(=O)C3CCC4C(C3)OC3(CC(OC(=O)/C=C/c5ccccc5)C(C)CO3)C43CO3)OC(C)C(O)C2OC(C)=O)C1O (stereo not drawn) | / | / | -1 | 0 | 90* | /
O=C(COC(=O)c1ccc(O)cc1)Nc1ccc(Cl)cc1C(=O)c1ccccc1 | 7 | 1 | 11 | 18* | -5 | -1
COc1ccc(C(=O)C2CCCN(Cc3cnc(C)s3)C2)cc1OC (stereo not drawn) | -2 | -12 | 3 | -2 | 12 | 1
CCCCn1c(NS(=O)(=O)c2ccc(C)cc2)c(C(=O)OCC)c2nc3ccccc3nc21 | 34 | 19 | 15 | 13* | 14 | -5
CC(=O)OC(C)(C)/C=C/C(=O)[C@](C)(O)[C@H]1[C@H](O)C[C@@]2(C)[C@@H]3CC=C4[C@H](C[C@H](O)C(=O)C4(C)C)[C@]3(C)C(=O)C[C@]12C | / | / | -2 | -4 | 88* | /
Cc1[nH]nc2ccc(-c3cncc(OC[C@@H](N)Cc4c[nH]c5ccccc45)c3)cc12 | / | / | 6 | -24 | 93* | /
C=CCn1c(O)c(/C(C)=N/N2CCCCCC2)c(=O)[nH]c1=O | -13 | -1 | 0 | 14* | 9 | /
CN(C)C(=O)Oc1ccc(-c2cn3cc(Cl)ccc3n2)cc1 | 19 | -93 | 0 | 13* | 7 | 27
CCCCCc1cc(O)c2c3c(c(=O)oc2c1)CN(C)CC3 | 84* | 27 | 4 | -3 | -6 | 10
O=C(O)C1C2c3ccccc3C(c3ccccc32)C1C(=O)Nc1ccccc1 (stereo not drawn) | 5 | 0 | -3 | 6 | -3 | -1
COC(=O)C1=C(c2cccc(Cl)c2)C[C@@H]2CC[C@H]1N2C(=O)NCC1CC1 | -5 | -33 | 2 | -2 | 1 | -5
COC(=O)C1=C(c2ccc(OC)c(OC)c2)C[C@@H]2CC[C@H]1N2C(=O)NCCc1ccccc1 | -10 | 14 | -2 | -1 | -8 | -12
COC(=O)c1c(C)n(Cc2ccccc2)c2ccc(O)cc12 | 15 | 6 | 1 | 14* | -27 | /
COC1=CC=C2[C@H]3Cc4ccc(OC)c5c4[C@@]2(CCN3C)[C@H]1O5 | -6 | 11 | 0 | -2 | / | -18
CCCCn1c(O)c(C(C)=NCc2ccc3c(c2)OCO3)c(=O)[nH]c1=O | 6 | 29 | 3 | -4 | -6 | -6
CC(=O)OC1C(=O)OCC23CCC4(C)OC4C2OC2CC(OC(=O)C=CC=CC(=O)OCCC1C)C3(C)C21CO1 (stereo not drawn) | / | / | -2 | 2 | 89* | /
O=C(NC1CCCCC1)N1Cc2cc(N3CCOCC3)ccc2-n2nncc2C1 | / | / | -1 | / | / | /
CCOC(=O)C(C)Oc1cc(C)cc2oc(=O)c3c(c12)CCCC3 (stereo not drawn) | / | 31 | 1 | 15* | 13 | /
COC1=C(OC)[C@]23CCc4ccc(OC)c(OC)c4[C@]2(CCN3C)CC1=O | -4 | -11 | -1 | 13* | 5 | -12
C=CCn1c(O)c(C(C)=NCCN2CCOCC2)c(=O)[nH]c1=O | -10 | 13 | 0 | 3 | -1 | -3
COC(=O)C(C)Oc1cc(C)cc2oc(=O)c3c(c12)CCCC3 (stereo not drawn) | 23 | 17 | 2 | -1 | -12 | 4
CCOC(=O)[C@]12Cc3cc(C)ccc3[C@H]1N(Cc1ccccc1)C(=O)c1ccccc12 | / | / | -1 | 12* | -12 | /

Screening results as filed in PubChem.
